TDP1 cell CPT = qHTS for Inhibitors of human tyrosyl-DNA phosphodiesterase 1 (TDP1): qHTS in cells in presence of CPT; AID 686979, 2013; actives 12% (n = 420,000); chicken DT40 Tdp1-/-;hTDP1 cells + 20 nM CPT, ATP luminescence, 48 h; Potency, µM (titrated, usually from 46.2 µM), usual class: inhibitors; also: nearly all actives have a fitted effect of over 55% in size
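Chicken DT40 Tdp1-/- cells stably complemented with human TDP1 were seeded at 400 cells/well in medium containing 20 nM camptothecin, exposed to pin-transferred compounds, and grown at 37 °C for at least 48 hr. Viability was read as ATP luminescence.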
IL1B secr inh = qHTS for Inhibitors of Inflammasome Signaling: IL-1-beta AlphaLISA Primary Screen; THP-1 LPS/ATP IL-1B secretion, AlphaLISA, 16 h; active compounds read low; activity change, % at 57.5 µM; actives 4.7% (n = 360,000); AID 743279, 2014; in the data active = activity change below about -50%; inconclusive = mostly about -30% to -49%
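Secreted IL-1B measured by AlphaLISA bead assay after 16 h compound exposure of THP-1 cells; compounds (final up to 57.5 uM) added 1 h before LPS (250 ng/mL) and ATP (1.25 mM) stimulation; lower signal means less secretion.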
HT1080NT lethal = qHTS for induction of synthetic lethality in tumor cells producing 2HG: qHTS for the HT-1080-NT fibrosarcoma cell line; HT-1080-NT fibrosarcoma viability, CellTiter-Glo ATP luminescence, 48 h; Potency, µM (series often up to 46.1 µM), usual class: cytotoxic; actives 1.6% (n = 360,000); AID 686970, 2013;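 also: NT is the 2HG producing partner of a matched IDH1 knockdown line; nearly all actives have a fitted effect of over 55% in size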
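HT-1080-NT; 750 cells/well; 5% FBS RPMI; 48 h compound, 37 degrees C; CellTiter-Glo luminescence; curve fitting and curve-class assignment.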
HT1080 IDH1KD tx = qHTS for induction of synthetic lethality in tumor cells producing 2HG: qHTS for the HT-1080-IDH1KD cell line; actives 2% (n = 360,000); Potency, µM (series often up to 46.1 µM), most hits filed as cytotoxic; HT-1080 IDH1 knockdown viability, ATP luminescence, 48 h
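Assay cells: HT-1080 with IDH1 knockdown, 750 per well, RPMI/5% FBS. Exposure: 48 h at 37 °C following 2 h pre-incubation. Read: CellTiter-Glo luminescence; fitted concentration-response, curve class assigned.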
TDP1 cell noCPT = qHTS for Inhibitors of human tyrosyl-DNA phosphodiesterase 1 (TDP1): qHTS in cells in absence of CPT. DT40 Tdp1-/- hTDP1 cells, no CPT, ATP luminescence, 48 h. Potency, µM (highest dose often 46.2 µM), actives largely listed as inhibitors. actives 15% (n = 420,000). AID 686978, 2013; also: nearly all actives have a fitted effect of over 55% in size
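Cells were dispensed at 400 per well, compounds added by pin tool, plates incubated ≥48 hr at 37 °C, then CellTiter-Glo added for 30 min at room temperature before luminescence reading. Line: DT40 Tdp1-/- complemented with hTDP1; camptothecin omitted.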
Of the large screens only hits and unclear results are named; the others gave an inactive call. Only some compounds are listed: those with a hit (about 19% of all), similar ones and a draw of the others. Unless noted, calls follow the shape of the dose curve; as a rule, active = well fitted curve in the direction sought with a large enough effect; inconclusive = small, poorly fitted or top-dose-only effect, or another doubt; inactive = no such curve, though single readings can be large; an effect the other way counts as inactive or inconclusive.

Cc1ccc(C)c(OCCCC(=O)Nc2ccccc2C(N)=O)c1	TDP1 cell CPT inconclusive, TDP1 cell noCPT 16µM
C[C@@H](NC(=O)[C@@H]1CCCN1C(=O)[C@@H]1CCCN1C(=O)c1ccc(Cl)cc1)c1ccccc1	TDP1 cell CPT inconclusive, TDP1 cell noCPT inconclusive
CC1CN(C(=O)N2CCC(C(=O)NCc3ccco3)CC2)c2ccccc2O1 (stereo not given)	none (no result: IL1B secr inh, HT1080NT lethal, HT1080 IDH1KD tx)
CCOc1ccccc1N(CC(=O)Nc1ccccc1)S(=O)(=O)c1ccccc1	TDP1 cell CPT inconclusive, TDP1 cell noCPT 26µM
C(=Nc1cccnc1)c1ccc2ccccc2n1	TDP1 cell CPT 0.89µM, TDP1 cell noCPT 1µM (no result: IL1B secr inh, HT1080NT lethal, HT1080 IDH1KD tx)
COC(=O)COc1cccc(NC(=O)c2cccs2)c1	IL1B secr inh -52.6
COc1ccc(C2CC(c3ccccc3)=NN2C(=O)COC(=O)C2(C)CC2(Cl)Cl)cc1 (stereo not given)	TDP1 cell CPT inconclusive, IL1B secr inh -68, TDP1 cell noCPT inconclusive
O=C(CSc1nc2ccccc2nc1SCC(=O)N1CCCCC1)N1CCCCC1	TDP1 cell CPT 16.4µM, IL1B secr inh -59.5, HT1080NT lethal inconclusive, TDP1 cell noCPT inconclusive
Nc1oc2ccccc2c(=O)c1-c1ccc2c(c1)OCO2	TDP1 cell CPT 18µM, TDP1 cell noCPT inconclusive
COc1ccccc1OC(=O)c1cc2ccccc2oc1=O	none
CCOc1ccccc1NC(=S)Nc1ccc(S(N)(=O)=O)cc1	none
O=C(NCCN1CCN(c2cccc(Cl)c2)CC1)Nc1ccccc1	TDP1 cell CPT inconclusive, TDP1 cell noCPT 15µM
CSc1ccc(CCNC(=O)c2ccc3c(c2)nc2n3CCCCC2)cc1	TDP1 cell noCPT 16µM (no result: IL1B secr inh, HT1080NT lethal, HT1080 IDH1KD tx)
CC(=O)ON=C1C=CC(=C(C#N)c2ccccc2)C=C1	TDP1 cell CPT 2.3µM, IL1B secr inh -111, HT1080NT lethal 7.3µM, HT1080 IDH1KD tx 5.8µM, TDP1 cell noCPT 3.3µM
NC(=O)CC(NC(=O)Cc1cccc2ccccc12)c1ccc(N2CCN(c3ccc(F)cc3)CC2)c([N+](=O)[O-])c1 (stereo not given)	TDP1 cell CPT inconclusive, TDP1 cell noCPT inconclusive
c1cc2c3c(cccc3c1)NC1(CCC3(CC1)Nc1cccc4cccc(c14)N3)N2	TDP1 cell CPT 9.2µM, HT1080NT lethal 21µM, HT1080 IDH1KD tx inconclusive, TDP1 cell noCPT 13µM
CNC(=O)c1sccc1SCc1ccc(Cl)cc1Cl	TDP1 cell CPT 21µM, TDP1 cell noCPT 18µM
CCCc1cc(NCCCn2ccnc2)n2nc(C)c(-c3ccccc3)c2n1	TDP1 cell CPT inconclusive, HT1080NT lethal inconclusive, HT1080 IDH1KD tx 13µM, TDP1 cell noCPT inconclusive (no result: IL1B secr inh)
CC1(C(=O)NCc2ccc(F)c(F)c2)Cc2c(-c3cccc(C(N)=O)c3)ccnc2O1 (stereo not given)	TDP1 cell CPT inconclusive, HT1080NT lethal 26µM, HT1080 IDH1KD tx 10µM, TDP1 cell noCPT inconclusive
O=C(CC(c1ccccc1)c1ccccc1O)NCCc1ccccc1 (stereo not given)	IL1B secr inh -51, TDP1 cell noCPT inconclusive
CCCCN1C(=O)c2ccc(C(=O)Nc3ccc(C)c(S(=O)(=O)N(C)C)c3)cc2C1=O	TDP1 cell CPT inconclusive, TDP1 cell noCPT 16µM
CCN(CC(=O)Nc1ccc(NC(C)=O)cc1)C(=O)CSc1ncnc2sc(C)c(C)c12	none
Cc1ccc(NC(=O)COc2cccc(C)c2C)cc1S(=O)(=O)N1CCCCCC1	TDP1 cell CPT inconclusive, HT1080 IDH1KD tx inconclusive, TDP1 cell noCPT 18µM
Cc1ccc(N(CC(=O)NC(C)(C)C)C(=O)CNC(=O)c2cccs2)cc1C	none
Cc1cc(S(=O)(=O)Nc2cc3c(cc2C)n(C)c(=O)c(=O)n3C)ccc1F	none (no result: IL1B secr inh, HT1080NT lethal, HT1080 IDH1KD tx)
CCC1C(=O)Nc2nc(-c3ccccc3)c(-c3ccccc3)n2N=C1C (stereo not given)	TDP1 cell CPT 21µM, TDP1 cell noCPT 23µM
CN(C)C(=O)CSc1ncnc2scc(-c3ccccc3)c12	none
CN1C[C@@H]2[C@@H]3C(=O)N(C)C(=O)[C@@H]3[C@](Cc3ccccc3)(C1=O)N2C(=O)c1ccccc1	none
O=C(CSc1nc2ccccc2nc1SCC(=O)N1CCOCC1)N1CCOCC1	none
Cc1cc(F)c(F)c(C(=O)N2CCC(C)CC2)c1Cl	none
O=C(Nc1ccccc1)c1c(F)cccc1F	none
C(=Nc1ccc(/C=C/c2ccnc3ccccc23)cc1)c1cccs1	TDP1 cell CPT inconclusive, TDP1 cell noCPT 13µM (no result: IL1B secr inh, HT1080NT lethal, HT1080 IDH1KD tx)
O=C(Cc1ccccc1[N+](=O)[O-])NCC(=O)c1ccc2c(c1)OCO2	none
COc1ccc(Br)cc1C(=O)Nc1cccc(-c2nnc(-c3ccco3)o2)c1	TDP1 cell CPT 23µM, IL1B secr inh inconclusive, TDP1 cell noCPT inconclusive
CC(C(=O)Nc1cccc(S(=O)(=O)N2CCOCC2)c1)N1CCN(c2ccc(F)cc2)CC1 (stereo not given)	TDP1 cell noCPT inconclusive
Cc1cc(C)cc(NC(=O)c2cccc(NC(=O)c3ccco3)c2)c1	TDP1 cell CPT inconclusive, TDP1 cell noCPT 29.1µM
CCOc1ccccc1NC(=O)CC(O)(C(F)(F)F)C(F)(F)F	none
COc1cc(/C=C(\NC(=O)c2cc(OC)c(OC)c(OC)c2)C(=O)NC(C(=O)O)c2ccccc2)cc(OC)c1OC (stereo not given)	none
C=C1CCN(c2ccc(C(=O)NCc3ccc(C)cc3)cc2[N+](=O)[O-])CC1	IL1B secr inh -63
Cc1ccc(S(=O)(=O)N2CCC(CN3C(=O)c4cccc5cccc(c45)C3=O)CC2)cc1	TDP1 cell CPT inconclusive, TDP1 cell noCPT inconclusive
COc1ccc(NC(=O)C[C@H]2C(=O)N(c3ccc(Br)cc3)C[C@@H]2CSC)cc1	TDP1 cell CPT inconclusive, TDP1 cell noCPT 23.1µM
COc1ccc([C@H]2CC(=O)C=C(c3cc(Cl)ccc3OC)C2)cc1	TDP1 cell CPT 13µM, HT1080NT lethal inconclusive, HT1080 IDH1KD tx inconclusive, TDP1 cell noCPT inconclusive
